The test system of assay [1] is Staphylococcus aureus. The experiment in a line: Antibacterial activity against Staphylococcus aureus MRSA ATCC 43300 (CO-ADD:GP_020); MIC in CAMBH media using NBS plates, by Resazurin F(560/590). In kind it is functional. The conditions noted are these: Concentration 20 uM, ASSAY_TEST Inhibition of Bacterial Growth, detection method Resazurin, Fluorescence (ex560/em590), MEDIA CAMHB, plate type 384well, CORNING #3640, time 18 hr.

Assay [2] concerns Acinetobacter baumannii. The assay is described as follows: Antibacterial activity against Acinetobacter baumannii ATCC 19606 (CO-ADD:GN_034); MIC in CAMBH media using NBS plates, by Resazurin F(560/590). Type of assay: functional. The conditions noted are these: Concentration 20 uM, ASSAY_TEST Inhibition of Bacterial Growth, detection method Resazurin, Fluorescence (ex560/em590), MEDIA CAMHB, plate type 384well, CORNING #3640, time 18 hr.

Assay [3] has as its system Escherichia coli. The experiment in a line: Antibacterial activity against Escherichia coli ATCC 25922 (CO-ADD:GN_001); MIC in CAMBH media using NBS plates, by Resazurin F(560/590). In kind it is functional. The conditions noted are these: Concentration 20 uM, ASSAY_TEST Inhibition of Bacterial Growth, detection method Resazurin, Fluorescence (ex560/em590), MEDIA CAMHB, plate type 384well, CORNING #3640, time 18 hr.

For assay [4], the system named is Klebsiella pneumoniae. As to conditions: Concentration 20 uM; ASSAY_TEST Inhibition of Bacterial Growth; detection method Absorption (OD600); MEDIA CAMHB; plate type 384well; NBS; CORNING #3640; time 18 hr.
Assay [5] concerns Candida albicans. As to conditions: 20 µM.
Assay [6] has as its system Cryptococcus neoformans. As to conditions: Concentration 20 uM; ASSAY_TEST Inhibition of Fungal Growth; detection method Resazurin; Absorption (OD600-OD570); plate type 384well; NBS; CORNING #3640.

For part of these data: Results with a measured potency or affinity are listed apart.

Turning to `COc1c2c(c(CC=C(C)C)c3oc(=O)c(-c4ccc(O)cc4)c(O)c13)OC(C)(C)C=C2` [LONCHOCARPIC ACID], the Inhibition was 25.18% in assay [1]; -13.6% in assay [2]; 7.94% in assay [3]; -4.69% in assay [4]; -1.79% in assay [5]; -11.25% in assay [6].
As for `CC12C(=O)C=CCC1=CCC1C2CCC2(O)C(=O)OC3(C)C4CC5(C)C(COC16OC23C5C6=O)C(=O)O4` (stereo not given), the Inhibition was 21.05% in assay [1]; -16.5% in assay [2]; 8.61% in assay [3]; -1.2% in assay [4]; -2.84% in assay [5]; -7.36% in assay [6].
Turning to `COc1ccc2c3c([nH]c2c1)[C@H](C=C(C)C)N1C(=O)[C@@H]2CCCN2C(=O)[C@@H]1C3` [FUMITREMORGIN], the Inhibition in assay [1] is -0.07%; in assay [2], 0.14%; in assay [3], 5.9%; in assay [4] it was -0.45%; in assay [5], 1.52%; in assay [6] it was -5.88%.
Take `CC[C@@]1(O)C(=O)OCc2c1cc1n(c2=O)Cc2cc3ccccc3nc2-1` [CAMPTOTHECIN]: the Inhibition in assay [1] is 9.46%; in assay [2], -0.94%; in assay [3] it was 5.98%; in assay [4], 5.61%; in assay [5], 4.14%; in assay [6], -6.71%.
For `CC(O)CCC(=O)c1ccoc1` (stereo not given), the Inhibition in assay [1] was -1.39%; in assay [2], -6.14%; in assay [3], 1.51%; in assay [4], -0.54%; in assay [5], -0.15%; in assay [6], -5.46%.
For the compound `C=C1C(=O)O[C@@H]2C[C@@H](C)[C@@H]3C=CC(=O)[C@@]3(C)[C@@H](O)[C@H]12` [HELENALIN], the Inhibition in assay [1] is 9.39%; in assay [2], -4.22%; in assay [3], 4.79%; in assay [4] it was 9.92%; in assay [5], 2.42%; in assay [6] it was -2.82%.
Take `CN1CCc2cc3c(cc2[C@H]1[C@@H]1OC(=O)c2c1ccc1c2OCO1)OCO3` [BICUCULLINE]: the Inhibition was 11.14% in assay [1]; -4.97% in assay [2]; 3.43% in assay [3]; 11.38% in assay [4]; -1.4% in assay [5]; -11.52% in assay [6].
As for `C[C@H]1CCC/C=C/[C@@H]2C[C@H](O)C[C@H]2[C@H](O)/C=C/C(=O)O1` [BREFELDIN A], the Inhibition in assay [1] was 11.17%; in assay [2], -7.42%; in assay [3], 11.85%; in assay [4] it was -5.16%; in assay [5], 51.3%; in assay [6] it was -9.22%.
Regarding `COc1ccc2c(c1OC)CN1CCc3cc4c(cc3C1C2)OCO4` (stereo not given) [TETRAHYDROBERBERINE], the Inhibition was 10.57% in assay [1]; -8.62% in assay [2]; 7.87% in assay [3]; -2.26% in assay [4]; -1.05% in assay [5]; -13.18% in assay [6].
As to `C=C1C(=O)OC2C1CCC(C)C1(O)C=CC(=O)C21C` (stereo not given), the Inhibition in assay [1] is -5.72%; in assay [2], -10.47%; in assay [3], 2.36%; in assay [4], 3.79%; in assay [5], -0.93%; in assay [6], -3.28%.
In the case of `C=C1C(C)C2C(Cc3ccccc3)NC(=O)C23C(OC(C)=O)/C=C/C(C)(O)CC(C)C/C=C/C3C1O` (stereo not given), the Inhibition in assay [1] was -5.72%; in assay [2] it was -9.16%; in assay [3], -0.68%; in assay [4], -1.52%; in assay [5], 1.45%; in assay [6] it was -3.95%.
Turning to `COc1ccc(C(=O)O[C@H]2CC[C@@]3(C)[C@@H]4CC[C@H]5[C@]6(O)C[C@H](O)[C@@]7(O)[C@@H](CN8C[C@@H](C)CC[C@H]8[C@@]7(C)O)[C@]6(O)C[C@@]53OC24O)cc1OC`, the Inhibition was 16.97% in assay [1]; -4.41% in assay [2]; 7.62% in assay [3]; 3.66% in assay [4]; -1.53% in assay [5]; -9.31% in assay [6].
On to `CCCCCC(O)C1C(=O)OC(C)C(O)/C=C/C=C/C=C/C=C/C=C(\C)C(O)C(O)C(O)CC(O)CC(O)CC(O)CC(O)CC1O` (stereo not given), for which the Inhibition in assay [1] is -5.29%; in assay [2] it was 1.14%; in assay [3] it was 2.6%; in assay [4], 3.06%; in assay [5] it was -5.54%; in assay [6], -5.55%.
On to `CC1CCC2C(C)C3C(CC4C5CC=C6CC(OC7OC(CO)C(O)C(OC8OC(CO)C(O)C(O)C8O)C7OC7OC(C)C(O)C(O)C7O)CCC6(C)C5CCC43C)N2C1.Cl` (stereo not given), for which the Inhibition in assay [1] was -4.66%; in assay [2], -5.32%; in assay [3], -0.39%; in assay [4] it was 4.14%; in assay [5] it was -2.24%; in assay [6], -10.4%.
Turning to `CC(C)(O)C1C2OC(=O)C1C1(O)CC3OC34C(=O)OC2C14C` (stereo not given), the Inhibition in assay [1] is -15.24%; in assay [2], -3.06%; in assay [3], 2.11%; in assay [4], 1.65%; in assay [5], 3.44%; in assay [6], -6.7%.
